Reference: ChEMBL document CHEMBL1961873, “Compounds: GSK PKIS; Assays: Nanosyn kinase panel” (2012)

Tests used:
[1] = molecular target: T1, Serine/threonine-protein kinase D2 (Homo sapiens) (UniProt Q9BZL6); details: at 1 µM;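 note: mean value of PRKD2 inhibition, from the GSK PKIS screening panel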
T1 sequence (whole entry): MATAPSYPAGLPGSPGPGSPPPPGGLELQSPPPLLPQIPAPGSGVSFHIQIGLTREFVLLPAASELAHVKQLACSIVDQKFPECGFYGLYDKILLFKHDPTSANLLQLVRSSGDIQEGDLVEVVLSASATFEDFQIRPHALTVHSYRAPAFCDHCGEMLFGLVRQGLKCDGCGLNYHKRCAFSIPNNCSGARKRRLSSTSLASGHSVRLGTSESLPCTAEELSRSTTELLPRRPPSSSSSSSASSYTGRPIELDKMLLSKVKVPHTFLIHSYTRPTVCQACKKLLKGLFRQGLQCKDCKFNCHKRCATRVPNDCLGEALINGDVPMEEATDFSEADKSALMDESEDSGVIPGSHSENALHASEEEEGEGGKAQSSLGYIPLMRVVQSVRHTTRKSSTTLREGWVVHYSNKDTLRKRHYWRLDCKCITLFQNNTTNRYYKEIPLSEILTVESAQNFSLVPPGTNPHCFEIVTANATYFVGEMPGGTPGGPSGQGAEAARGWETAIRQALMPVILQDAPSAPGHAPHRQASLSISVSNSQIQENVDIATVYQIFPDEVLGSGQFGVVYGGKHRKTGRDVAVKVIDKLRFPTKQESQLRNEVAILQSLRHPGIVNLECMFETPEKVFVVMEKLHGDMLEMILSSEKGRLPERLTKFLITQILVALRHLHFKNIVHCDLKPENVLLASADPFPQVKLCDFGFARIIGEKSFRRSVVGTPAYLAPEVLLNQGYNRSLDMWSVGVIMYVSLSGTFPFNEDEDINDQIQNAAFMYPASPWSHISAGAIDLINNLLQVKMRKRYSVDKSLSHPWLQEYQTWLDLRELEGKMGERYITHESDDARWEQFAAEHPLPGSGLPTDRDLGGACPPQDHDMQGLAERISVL

[2] = molecular target: T2, Serine/threonine-protein kinase D3 (Homo sapiens) (UniProt O94806); details: at 0.1 µM
T2 sequence (whole entry): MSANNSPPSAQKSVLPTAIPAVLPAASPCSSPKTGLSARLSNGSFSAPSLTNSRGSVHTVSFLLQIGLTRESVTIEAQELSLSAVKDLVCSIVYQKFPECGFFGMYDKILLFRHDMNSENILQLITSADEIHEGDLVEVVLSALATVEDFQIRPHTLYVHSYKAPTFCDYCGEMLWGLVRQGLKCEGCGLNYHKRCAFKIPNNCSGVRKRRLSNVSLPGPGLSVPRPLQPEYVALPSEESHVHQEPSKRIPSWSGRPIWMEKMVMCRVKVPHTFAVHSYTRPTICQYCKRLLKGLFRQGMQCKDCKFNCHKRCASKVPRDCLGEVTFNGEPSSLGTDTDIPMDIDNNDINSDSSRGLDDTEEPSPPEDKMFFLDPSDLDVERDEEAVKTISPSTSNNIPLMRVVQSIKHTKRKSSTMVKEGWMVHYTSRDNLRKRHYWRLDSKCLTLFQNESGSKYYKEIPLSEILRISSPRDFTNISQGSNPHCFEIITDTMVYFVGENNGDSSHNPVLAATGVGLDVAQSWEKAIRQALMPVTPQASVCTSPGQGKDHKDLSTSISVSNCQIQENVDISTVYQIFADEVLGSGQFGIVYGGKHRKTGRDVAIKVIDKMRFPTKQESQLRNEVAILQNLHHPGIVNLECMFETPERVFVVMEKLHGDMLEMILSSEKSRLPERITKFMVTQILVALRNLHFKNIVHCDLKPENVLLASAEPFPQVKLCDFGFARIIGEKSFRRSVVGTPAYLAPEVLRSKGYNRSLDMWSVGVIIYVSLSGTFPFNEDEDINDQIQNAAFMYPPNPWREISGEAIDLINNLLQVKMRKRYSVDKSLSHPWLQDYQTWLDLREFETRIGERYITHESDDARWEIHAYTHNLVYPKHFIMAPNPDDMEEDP

[3] = molecular target: T2, Serine/threonine-protein kinase D3 (Homo sapiens); details: at 1 µM
[4] = molecular target: T3, cGMP-dependent protein kinase 1 (Homo sapiens) (UniProt Q13976); details: at 0.1 µM
T3 sequence (whole entry): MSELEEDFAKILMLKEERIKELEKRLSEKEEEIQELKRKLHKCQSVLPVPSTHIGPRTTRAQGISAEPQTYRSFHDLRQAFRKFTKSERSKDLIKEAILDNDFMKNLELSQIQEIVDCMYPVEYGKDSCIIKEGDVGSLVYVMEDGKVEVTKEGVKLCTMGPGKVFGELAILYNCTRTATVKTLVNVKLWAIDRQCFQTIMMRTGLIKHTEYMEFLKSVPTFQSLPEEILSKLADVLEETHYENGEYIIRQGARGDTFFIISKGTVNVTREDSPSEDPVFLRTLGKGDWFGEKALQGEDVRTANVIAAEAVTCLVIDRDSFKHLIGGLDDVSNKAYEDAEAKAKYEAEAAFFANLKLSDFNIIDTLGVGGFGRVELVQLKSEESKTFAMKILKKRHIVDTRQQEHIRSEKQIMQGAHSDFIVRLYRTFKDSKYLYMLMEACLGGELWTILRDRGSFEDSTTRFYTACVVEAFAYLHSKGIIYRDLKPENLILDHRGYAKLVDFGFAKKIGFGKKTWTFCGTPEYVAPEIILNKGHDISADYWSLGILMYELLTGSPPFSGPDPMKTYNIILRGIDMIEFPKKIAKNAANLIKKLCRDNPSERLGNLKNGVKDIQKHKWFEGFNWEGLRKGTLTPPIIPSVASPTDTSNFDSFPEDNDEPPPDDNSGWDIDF

[5] = molecular target: T4, cGMP-dependent protein kinase 2 (Homo sapiens) (UniProt Q13237); details: at 0.1 µM
T4 sequence (whole entry): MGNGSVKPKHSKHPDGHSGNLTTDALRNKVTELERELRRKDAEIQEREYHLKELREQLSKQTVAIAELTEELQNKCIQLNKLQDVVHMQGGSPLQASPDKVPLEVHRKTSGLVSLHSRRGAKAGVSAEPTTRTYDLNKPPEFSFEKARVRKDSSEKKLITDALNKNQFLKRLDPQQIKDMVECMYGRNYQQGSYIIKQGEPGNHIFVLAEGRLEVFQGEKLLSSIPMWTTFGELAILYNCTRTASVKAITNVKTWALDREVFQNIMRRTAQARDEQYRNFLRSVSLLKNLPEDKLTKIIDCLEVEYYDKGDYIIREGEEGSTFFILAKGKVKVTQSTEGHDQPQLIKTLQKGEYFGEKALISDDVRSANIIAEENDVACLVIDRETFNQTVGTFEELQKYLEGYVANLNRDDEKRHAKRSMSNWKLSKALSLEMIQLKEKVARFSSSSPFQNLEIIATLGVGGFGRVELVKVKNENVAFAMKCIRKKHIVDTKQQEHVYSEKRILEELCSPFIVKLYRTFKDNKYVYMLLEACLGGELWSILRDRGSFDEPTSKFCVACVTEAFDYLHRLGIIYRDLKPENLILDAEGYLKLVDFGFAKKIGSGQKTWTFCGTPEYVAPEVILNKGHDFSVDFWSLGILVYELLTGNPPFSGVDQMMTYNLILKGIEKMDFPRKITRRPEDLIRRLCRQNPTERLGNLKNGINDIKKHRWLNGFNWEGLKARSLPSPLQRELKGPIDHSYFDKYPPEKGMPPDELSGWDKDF

[6] = molecular target: T4, cGMP-dependent protein kinase 2 (Homo sapiens); details: at 1 µM
[7] = molecular target: T5, cAMP-dependent protein kinase catalytic subunit PRKX (Homo sapiens) (UniProt P51817); details: at 0.1 µM
T5 sequence (whole entry): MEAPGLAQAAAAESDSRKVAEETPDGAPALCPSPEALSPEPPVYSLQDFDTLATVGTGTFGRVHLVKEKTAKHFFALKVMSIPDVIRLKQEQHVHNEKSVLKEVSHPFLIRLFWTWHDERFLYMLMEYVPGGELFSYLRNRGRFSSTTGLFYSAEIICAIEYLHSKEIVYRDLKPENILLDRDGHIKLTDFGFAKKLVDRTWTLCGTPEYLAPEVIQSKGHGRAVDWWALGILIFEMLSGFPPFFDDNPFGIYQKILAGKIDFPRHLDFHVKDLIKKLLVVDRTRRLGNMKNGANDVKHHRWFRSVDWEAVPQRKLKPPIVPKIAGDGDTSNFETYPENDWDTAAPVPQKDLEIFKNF

[8] = molecular target: T5, cAMP-dependent protein kinase catalytic subunit PRKX (Homo sapiens); details: at 1 µM
[9] = molecular target: Rho-associated protein kinase 1 (Homo sapiens) (UniProt Q13464); details: at 0.1 µM;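 note: values are mean percent inhibition of ROCK1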
[10] = molecular target: T3, cGMP-dependent protein kinase 1 (Homo sapiens); details: at 1 µM

Rho-associated protein kinase 1 (Homo sapiens), sequence (Q13464 2-1354 limits assumed): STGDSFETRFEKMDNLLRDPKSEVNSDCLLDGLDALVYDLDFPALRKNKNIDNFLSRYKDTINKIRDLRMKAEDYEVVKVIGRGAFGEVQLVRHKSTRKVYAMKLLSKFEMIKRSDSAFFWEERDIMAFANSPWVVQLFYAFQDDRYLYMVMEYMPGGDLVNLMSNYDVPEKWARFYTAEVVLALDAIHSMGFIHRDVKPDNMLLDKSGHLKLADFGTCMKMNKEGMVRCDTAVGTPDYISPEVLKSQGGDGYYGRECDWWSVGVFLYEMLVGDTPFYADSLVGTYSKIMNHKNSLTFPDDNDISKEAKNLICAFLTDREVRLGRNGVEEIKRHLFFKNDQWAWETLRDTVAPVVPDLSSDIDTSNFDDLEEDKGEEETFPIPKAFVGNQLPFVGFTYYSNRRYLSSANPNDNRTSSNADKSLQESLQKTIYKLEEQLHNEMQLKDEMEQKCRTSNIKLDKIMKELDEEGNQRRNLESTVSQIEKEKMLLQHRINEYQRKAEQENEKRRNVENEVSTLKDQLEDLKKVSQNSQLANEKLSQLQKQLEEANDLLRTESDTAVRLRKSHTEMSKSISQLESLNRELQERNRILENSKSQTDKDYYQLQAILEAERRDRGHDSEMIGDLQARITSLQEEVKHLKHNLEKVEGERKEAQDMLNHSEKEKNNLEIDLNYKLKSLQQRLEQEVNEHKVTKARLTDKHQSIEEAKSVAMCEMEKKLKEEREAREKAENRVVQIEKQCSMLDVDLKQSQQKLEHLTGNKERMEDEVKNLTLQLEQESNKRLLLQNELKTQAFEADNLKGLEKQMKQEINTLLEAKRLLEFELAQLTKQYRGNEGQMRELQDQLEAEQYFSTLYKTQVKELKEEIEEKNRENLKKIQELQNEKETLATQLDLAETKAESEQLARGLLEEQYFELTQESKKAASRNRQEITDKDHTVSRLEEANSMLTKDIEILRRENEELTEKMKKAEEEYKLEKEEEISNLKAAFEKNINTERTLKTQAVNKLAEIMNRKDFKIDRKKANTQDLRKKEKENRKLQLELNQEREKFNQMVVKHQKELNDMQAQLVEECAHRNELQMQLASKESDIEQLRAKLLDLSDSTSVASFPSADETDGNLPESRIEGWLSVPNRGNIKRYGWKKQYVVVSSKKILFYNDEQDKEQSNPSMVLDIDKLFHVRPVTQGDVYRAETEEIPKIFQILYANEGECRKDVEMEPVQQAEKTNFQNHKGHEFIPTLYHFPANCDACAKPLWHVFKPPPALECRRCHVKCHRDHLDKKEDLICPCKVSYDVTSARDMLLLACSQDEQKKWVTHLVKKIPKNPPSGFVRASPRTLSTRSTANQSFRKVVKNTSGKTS

COc1cccc(-n2ncc3c(N/N=C/c4ccncc4)ncnc32)c1
inhibition [1]: 9.06% | inhibition [2]: 5.79% | inhibition [3]: 9.03% | inhibition [4]: 3.25% | inhibition [5]: 1.96% | inhibition [6]: 6.05% | inhibition [7]: 1.85% | inhibition [8]: 2.86% | inhibition [9]: 2.51%

CCn1c(-c2nonc2N)nc2c(C#CC(C)(C)O)ncc(OCC3CCNCC3)c21
inhibition [1]: 3.59% | inhibition [2]: 0.21% | inhibition [3]: 4.23% | inhibition [4]: 9.8% | inhibition [10]: 48.9% | inhibition [5]: 35.4% | inhibition [6]: 70.1% | inhibition [7]: 45.6% | inhibition [8]: 75.7% | inhibition [9]: 1.94%

Nc1nonc1-c1nc2cnccc2n1C1CCCCC1
inhibition [1]: 4.59% | inhibition [2]: -1.73% | inhibition [3]: 2.27% | inhibition [4]: 14.4% | inhibition [10]: 61.2% | inhibition [5]: 41.1% | inhibition [6]: 80.9% | inhibition [7]: 3.71% | inhibition [8]: 21.7% | inhibition [9]: 31%

CCn1c(-c2nonc2N)nc2c(C#CC(C)(C)O)ncc(OC[C@@H]3CCCN3)c21
inhibition [1]: 12.6% | inhibition [2]: 2.38% | inhibition [3]: 15.9% | inhibition [4]: 49.9% | inhibition [10]: 76.4% | inhibition [5]: 65.7% | inhibition [6]: 76.5% | inhibition [7]: 77% | inhibition [8]: 85.4% | inhibition [9]: 1.1%

COc1cc(C=NNc2ncnc3c2cnn3Cc2ccccc2)ccc1O
inhibition [1]: 1% | inhibition [2]: -4.03% | inhibition [3]: -1.04% | inhibition [4]: 0.15% | inhibition [10]: 3.36% | inhibition [5]: 0.26% | inhibition [6]: 4.01% | inhibition [7]: 0.31% | inhibition [8]: 5.24% | inhibition [9]: 1.47%

Cc1cc(-c2ccco2)cc(C)c1/C=C/c1cncc(-c2nn[nH]n2)c1
inhibition [1]: 2.37% | inhibition [2]: 2.09% | inhibition [3]: 1.22% | inhibition [4]: -0.2% | inhibition [10]: -0.46% | inhibition [5]: 0.23% | inhibition [6]: -1.21% | inhibition [7]: 0.69% | inhibition [8]: -0.08% | inhibition [9]: 0.84%

CCn1c(-c2nonc2N)nc2c(C#CC(C)(C)O)nc(O[C@@H](CN)c3ccccc3)cc21
inhibition [1]: 66.3% | inhibition [2]: 10.9% | inhibition [3]: 64.3% | inhibition [4]: 68.7% | inhibition [10]: 81.1% | inhibition [5]: 67.9% | inhibition [6]: 84.4% | inhibition [7]: 82.3% | inhibition [8]: 88.2% | inhibition [9]: 9.16%

CCn1c(-c2nonc2N)nc2c(C#CCN)ncc(OCCCN)c21
inhibition [1]: 0.48% | inhibition [2]: -2.29% | inhibition [3]: -1.06% | inhibition [4]: 8.62% | inhibition [10]: 38% | inhibition [5]: 37.1% | inhibition [6]: 74.6% | inhibition [7]: 4.23% | inhibition [8]: 18.9% | inhibition [9]: 7.73%

NC(=O)c1sc(-n2cnc3cc(C(F)(F)F)ccc32)cc1OCc1ccccc1Br
inhibition [1]: 2.17% | inhibition [2]: 1.16% | inhibition [3]: 1.32% | inhibition [4]: 0.44% | inhibition [10]: -0.88% | inhibition [5]: 0.81% | inhibition [6]: 1.01% | inhibition [7]: 0.67% | inhibition [8]: 1.17% | inhibition [9]: 0.41%

COc1cccc(COc2cc(-n3cnc4ccccc43)sc2C(N)=O)c1
inhibition [1]: 0.96% | inhibition [2]: 0.24% | inhibition [3]: 0.32% | inhibition [4]: 0.58% | inhibition [10]: -0.92% | inhibition [5]: 1.93% | inhibition [6]: -0.04% | inhibition [7]: 1.72% | inhibition [8]: 1.42% | inhibition [9]: -0.06%

NS(=O)(=O)c1ccc(N/C=C2\C(=O)Nc3ccc4ncsc4c32)cc1
inhibition [1]: 58.2% | inhibition [2]: 13.7% | inhibition [3]: 54.2% | inhibition [4]: 4.89% | inhibition [10]: 16.7% | inhibition [5]: 9.85% | inhibition [6]: 47.9% | inhibition [7]: 2.57% | inhibition [8]: 6.55% | inhibition [9]: 6.26%

Fc1ccc(-c2ncn(C3CCNCC3)c2-c2ccnc(Oc3ccccc3)n2)cc1
inhibition [1]: 4.29% | inhibition [2]: -1.84% | inhibition [3]: 2.37% | inhibition [4]: 0.84% | inhibition [10]: 0.86% | inhibition [5]: 0.69% | inhibition [6]: 0.2% | inhibition [7]: 1.64% | inhibition [8]: 1.63% | inhibition [9]: 0.65%

NS(=O)(=O)c1ccc(-c2ccc3c(NC(=O)C4CC4)n[nH]c3c2)cc1
inhibition [1]: 0.5% | inhibition [2]: 1.37% | inhibition [3]: 0.5% | inhibition [4]: 0.62% | inhibition [10]: 1.57% | inhibition [5]: 1.04% | inhibition [6]: 3.29% | inhibition [7]: 1.26% | inhibition [8]: -1.16% | inhibition [9]: 1.11%

COc1cc2c(cc1Nc1nc(Nc3ccsc3C(N)=O)c3cc[nH]c3n1)N(C(=O)CN(C)C)CCC2
inhibition [1]: 39.7% | inhibition [2]: 9.23% | inhibition [3]: 51.1% | inhibition [4]: -0.55% | inhibition [10]: -0.01% | inhibition [5]: 0.12% | inhibition [6]: 1.58% | inhibition [7]: 2.02% | inhibition [8]: 1.29% | inhibition [9]: 5.03%
